Screens deposited in PubChem BioAssay by National Center for Advancing Translational Sciences (NCATS).
UbGFP stabilizer: ubiquitin-GFP accumulation via proteasome inhibition | Potency, µM (top dose mostly 45.9 µM), without a hit: top-dose activation (GFP accumulation), usual class: activators | Ubiquitin-GFP reporter cells, proteasome inhibition, GFP fluorescence; response scale: untreated = 0%, 10 µM MG-132 = 100% | AID 526 | 67,000 tested, under 10 active; active = well fitted activation curve with a large enough effect, not every such curve was filed as active; inconclusive = small, poorly fitted or top-dose-only effect, or another doubt; inactive = no such curve, though single readings can be large or run the other way; also: potency is read from the fitted curve at half-maximal effect
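U2OS cells expressing ubiquitin(G76V)-GFP, seeded overnight in 0.5% FBS medium, then treated 4 hr at 37 C across 46 uM to 2.9 nM. GFP-positive cells counted by laser cytometry (488 ex/515 em); %activity scaled between basal and 10 uM MG-132.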
HBB splice mod: modulators of hemoglobin beta chain splicing | HBB splicing reporter cell assay, activation; EGFP reporter with mutant IVS2-654 intron; response scale: normalised to 500 nM splice-correcting PNA | Potency, µM (highest dose often 46.1 µM), inactives show at the top dose activation, actives largely listed as activators | 65,000 compounds, 0.06% hits; also: potency is read from the fitted curve at half-maximal effect; 0% is about no effect
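Compounds were applied for 2 days to HeLa EGFP-654 cells, 500/well in Optimem with 2% FCS. The reporter's EGFP is disrupted by mis-splicing of beta-globin intron IVS2-654. Readout: summed well GFP fluorescence from 488 nm laser scanning; reference was 500 nM antisense […] 654 PNA.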
GFP derepression: epigenetic modulators derepressing GFP locus in mouse cells | mouse C127i GFP locus derepression, cytometry, 30 h | Potency, µM (top dose mostly 46.1 µM), without a hit: at the highest dose GFP derepression (activation) | 68,000 compounds, 0.09% hits | AID 597; also: % of control where 0% means no effect
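Murine C127i mammary cells carrying a silenced, stably integrated CMV-driven GFP reporter were treated with compound for 30 hours at 37 C. After PBS washes, GFP-positive cells were counted by laser-scanning microplate cytometry.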
TSHR ag: activates the human thyroid stimulating hormone receptor; 73,000 compounds, 0.48% hits; HEK293-CNG-TSHR cells (CNG channel as cAMP sensor), membrane potential dye, cAMP; Potency, µM (series often up to 57.1 µM), without a hit: at the top dose activation, usual class: activators; AID 926; active = well fitted activation curve with a large enough effect in the main read-out, with a control signal flat, not every such curve was filed as active; inconclusive = small, poorly fitted or top-dose-only effect, or a change in a side signal; inactive = no such curve, though single readings can be large or run the other way; % of control where 0% means no effect;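 also: the control signal comes from parental cells without the receptor; potency is read from the fitted curve at half-maximal effect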
Target sequence (P16473 whole entry, looked up): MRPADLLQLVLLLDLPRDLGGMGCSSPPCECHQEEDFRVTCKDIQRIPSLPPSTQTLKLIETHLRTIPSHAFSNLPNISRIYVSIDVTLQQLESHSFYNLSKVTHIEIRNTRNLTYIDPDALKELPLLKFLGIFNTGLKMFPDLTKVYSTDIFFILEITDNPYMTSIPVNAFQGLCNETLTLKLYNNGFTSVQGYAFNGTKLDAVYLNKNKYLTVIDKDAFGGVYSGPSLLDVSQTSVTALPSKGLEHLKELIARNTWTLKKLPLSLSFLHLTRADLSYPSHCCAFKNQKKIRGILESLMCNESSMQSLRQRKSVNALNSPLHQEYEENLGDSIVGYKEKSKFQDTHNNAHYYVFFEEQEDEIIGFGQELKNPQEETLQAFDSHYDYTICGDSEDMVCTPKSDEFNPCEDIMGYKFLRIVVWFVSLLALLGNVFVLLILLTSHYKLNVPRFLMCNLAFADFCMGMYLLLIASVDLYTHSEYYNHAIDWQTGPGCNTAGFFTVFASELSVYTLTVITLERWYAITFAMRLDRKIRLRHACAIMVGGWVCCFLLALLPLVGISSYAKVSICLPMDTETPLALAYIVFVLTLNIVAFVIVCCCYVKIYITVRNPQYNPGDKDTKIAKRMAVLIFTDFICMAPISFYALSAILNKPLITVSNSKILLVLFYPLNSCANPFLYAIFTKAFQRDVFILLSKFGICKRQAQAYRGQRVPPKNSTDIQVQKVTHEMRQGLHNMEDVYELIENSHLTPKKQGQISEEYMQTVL
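HEK 293 cells stably expressing TSHR and a cAMP-gated CNG channel; parental CNG-only cells as counterscreen. Cells preloaded 60 min with membrane potential dye plus 100 uM RO 20-1724, then compound 30 min; fluorescence read at 590 nm.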
HEK293 cAMP ctrl: parental HEK293 cAMP activation (counter-screen). Potency, µM (top dose mostly 57.1 µM), for the others: top-dose activation, hits mostly activators. 73,000 compounds, 2.5% hits. parental HEK293 CNG cAMP sensor, membrane potential fluorescence; also: potency is read from the fitted curve at half-maximal effect; % of control where 0% means no effect; nearly all actives have a fitted effect of over 55% in size
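Parental HEK 293 cells stably expressing a modified CNG channel (no TSHR) report cAMP rise as membrane depolarization. Membrane potential dye with 100 uM RO 20-1724 was loaded for 60 min at room temperature, then compound added for 30 min; fluorescence read at 590 nm.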
* = called active by the depositor; ? = inconclusive; / = no result given; [ ] = dose if it differs, or a comment. In the library only some 3% were active in any assay of this set; here they are far more common. Unless noted, calls follow the shape of the dose curve; as a rule, active = well fitted curve in the direction sought with a large enough effect; inconclusive = small, poorly fitted or top-dose-only effect, or another doubt; inactive = no such curve, though single readings can be large; an effect the other way counts as inactive or inconclusive.

SMILES	UbGFP stabilizer	HBB splice mod	GFP derepression	TSHR ag	HEK293 cAMP ctrl
COc1ccc(OC)c([C@H]2Nc3ccccc3NC3=C2C(=O)CC(C)(C)C3)c1Br	-4%	/	0%[9.22 µM]	-5%	-14%
COC(=O)[C@@]1(Cc2ccccc2)[C@H]2c3cc(C(=O)N4CCCC4)n(CCO)c3C[C@H]2CN1C(=O)c1ccccc1	/	0%	/	11%	16%
O=C(CSc1nc2c(cnn2-c2ccc(F)cc2)c(=O)[nH]1)N1CCCc2ccccc21	-1%	-2%	-1%	?	25µM*
CCOC(=O)c1ccc(COC(=O)c2nonc2N)cc1	-1%	0%	2%	-1%[11.4 µM]	2%
CCn1c(CSc2nc3ccccc3s2)nc2ccccc21	-9%[9.17 µM]	-4%[0.0738 µM]	0%	?	4µM*
O=C(CSc1nnc(-c2ccco2)n1Cc1ccccc1)c1ccc(F)cc1	-2%	0%[57.5 µM]	1%	?	25µM*
O=C(Nc1ccccc1Cl)N1CCN(c2ccc3nnc(-c4ccccc4)n3n2)CC1	-6%	-1%	-4%	-1%	3%
Cc1ccc2c(CC(=O)NCc3ccco3)coc2c1C	5%	0%	2%	20µM*	23%
CCN(CC)C(=O)c1sc2nc(-c3ccc(OC)cc3)cn2c1C	4%	-1%	2%	?	16µM*
CCn1nnc(NC(=O)c2ccccc2Br)n1	1%	-2%	0%	?	32µM*
COC(=O)[C@@]1(Cc2ccc(OC)cc2)[C@H]2c3cc(C(=O)N4CCCC4)n(Cc4ccc(OC)c(OC)c4)c3C[C@H]2CN1C(=O)c1ccccc1	/	-1%	/	?	5µM*
c1ccc(-n2nnc3ccccc32)nc1	4%	-1%[1.84 µM]	0%	9%[11.4 µM]	3%
N[C@@H](Cc1c[nH]c2ccccc12)C(=O)NCC(=O)O	-5%	/	-2%[9.22 µM]	-1%	0%
Cc1cccc(-c2noc(-c3ccccc3C(=O)NCC3CCCO3)n2)c1 (stereo not given)	7%	2%[1.84 µM]	3%	?	?
Nc1nonc1-c1nc2ccccc2n1Cc1ccc(Cl)cc1	-7%	1%	-2%	?	16µM*
Cc1cc(C)c(NC(=O)CN2C(=O)NC3(CCCCC3)C2=O)c(C)c1	-1%	0%[57.5 µM]	2%	4%	1%
C=C(N(C)C)[C@]1(C)C[C@H]1[C@H](NC(=O)CNC(=O)OCc1ccccc1)c1ccccc1	/	-1%	/	?	16µM*
COCC(C)n1c(C)cc(C(=O)COC(=O)c2c(C)nn(-c3ccccc3)c2C)c1C (stereo not given)	-6%	-1%	-1%	?	?
Cc1ccc(-c2noc(CCC(=O)NC3CCCc4ccccc43)n2)cc1 (stereo not given)	0%	-1%	-3%	?	32µM*
COCC(C)n1c(C)cc(C(=O)COC(=O)c2c(NC(C)=O)sc(C)c2C)c1C (stereo not given)	1%	0%[57.5 µM]	1%	13µM*	4%
CC(C)CNC(=O)COC(=O)c1cc(S(=O)(=O)N2CCCCC2)ccc1N1CCOCC1	3%	2%	1%	-2%[11.4 µM]	3%
CCOc1ccc(C(C)=O)cc1CSc1nnc(-c2cccs2)n1CC1CCCO1 (stereo not given)	4%	0%[57.5 µM]	0%	?	10µM*
Cc1cc(C)n(-c2nc(NC(C)(C)C)nc(NC(C)(C)C)n2)n1	0%	-1%[9.22 µM]	13µM*	0%	12%
COc1c(-c2ccccc2)oc2c(ccc3occc32)c1=O	-7%	/	5%[9.22 µM]	?	40µM*
CCCCCCn1c(C(C)O)nc2ccccc21 (stereo not given)	/	/	0%[20.6 µM]	/	/
SMILES	UbGFP stabilizer	HBB splice mod	GFP derepression	TSHR ag	HEK293 cAMP ctrl
c1ccc2c[n+](CCCC[n+]3ccc4ccccc4c3)ccc2c1	6%[9.17 µM]	2%[9.22 µM]	0%[9.22 µM]	-1%[11.4 µM]	2%[11.4 µM]
O=c1[nH]c(C(F)(F)F)nc2c1nnn2Cc1ccccc1F	5%	/	1%	?	25µM*
COc1cccc(-c2nc(CS(=O)(=O)CC(=O)NCc3ccccc3)c(C)o2)c1	12%	0%	0%	?	?
COc1ccc(/C=N/n2c(SC)nnc2-c2ccccc2)c(OC)c1OC	-3%	3%	-2%	?	?
COc1ccc(/C=N/NC(=O)c2cc(-c3ccc(Cl)cc3)n[nH]2)cc1OC	/	/	/	15%	25%
CC(C)(C)n1nnnc1C(c1cccs1)N(Cc1ccccc1)Cc1cccnc1 (stereo not given)	8%	/	0%	?	16µM*
C=CCC1(O)C=CCC2C3C4C(OC(C)(C)C)C2C1C34 (stereo not given)	/	1%[9.22 µM]	/	7%[11.4 µM]	3%[11.4 µM]
CC(NC(=O)CSc1n[nH]c(=O)n1C1CC1)C12CC3CC(CC(C3)C1)C2 (stereo not given)	1%	0%[57.5 µM]	0%	3%	8%
COc1ccccc1CNc1ncncc1-c1ccc(N(C)C)cc1	-2%	-1%	3%[9.22 µM]	6.3µM*	-10%
CC(=O)O[C@@H]1[C@H]([N+]2(C)CCCCC2)C[C@@H]2[C@@H]3CC[C@@H]4C[C@@H](OC(C)=O)[C@H]([N+]5(C)CCCCC5)C[C@@]4(C)[C@H]3CC[C@]21C	5%	2%	0%	2%	0%
ICCc1ccccc1	/	1%	/	-5%	-18%
O=C(O)[C@@H](O)[C@@H](O)[C@@H](O)[C@@H](O)c1nc2ccccc2s1	-3%[9.17 µM]	-2%[9.22 µM]	-1%[9.22 µM]	0%[11.4 µM]	5%[11.4 µM]
CCc1nnc(NC(=O)CSc2nnc(COc3ccccc3)n2-c2ccc(C)cc2)s1	3%	/	-1%	?	?
COC(=O)[C@@]1(Cc2ccc(OC)cc2)[C@H]2c3cc(C(=O)N(C)C)n(Cc4ccc(C)o4)c3C[C@H]2CN1C(=O)c1ccccc1	/	-1%	/	?	16µM*
N#Cc1cccc(-c2nc(NCCN3CCOCC3)c3ccccc3n2)c1	8%	-1%	2%[9.22 µM]	0%	-3%
C=CCn1c(SCC(=O)NCc2ccc3c(c2)OCO3)nnc1C1CCCCC1	-3%	-2%	-1%	?	25µM*
COc1ccc(C(=O)N2CCC[C@@]3(CCN(c4ccccc4)C3)C2)cc1	-3%	0%	0%[9.22 µM]	?	13µM*
CCOC(=O)c1oc2ccccc2c1NC(=O)c1ccc(S(=O)(=O)N2CCCC2)cc1	-14%	-1%	15%	/	15%
Cc1ccc(OCc2nnc(SCc3nc4ccccc4[nH]3)n2Cc2ccco2)cc1	/	4%[0.369 µM]	-2%	?	32µM*
Cc1ccc(-n2nc(C)c(C3C(C#N)=C(N)OC4=C3C(=O)CC(C)(C)C4)c2Cl)cc1 (stereo not given)	1%	/	-2%	?	25µM*
COCCOC(=O)c1c(C)oc2ccc(OCc3cc(C(=O)OC)oc3C)cc12	9%	0%[57.5 µM]	0%	?	25µM*
COc1cccc(Cn2c(=O)c(-c3cccs3)nc3cnc(Nc4cccc(OC)c4)nc32)c1	7%	10µM*	0%[9.22 µM]	?	?
Cc1c(Br)cc(C(=O)NCc2ccco2)c(C)c1C	/	3%[0.369 µM]	0%	?	?
N/C(=N\O)c1cn([C@@H]2O[C@@H](CO)[C@H](O)[C@@H]2O)c2ncnc(NO)c12	2%[9.17 µM]	0%[9.22 µM]	0%[9.22 µM]	-2%[11.4 µM]	3%[11.4 µM]
